The panel holds about 79,000 compounds, 15% with a hit somewhere; the sample as a whole holds those more often. Unmarked numbers belong to inactive results. Activity calls are given as the source filed them. No stated cut-off is given here; in the data, active means growth inhibition above about 70%; inactive means the rest.
assay: NCI Yeast Anticancer Drug Screen. Data for the bub3 strain (AID 167); details: S. cerevisiae bub3 mutant strain, at 50.0 µM, hits give high values
How it was run: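 Steps: expose the mutant yeast strain to compound; grow alongside vehicle-treated cultures; measure growth; express inhibition against the vehicle cultures.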

Row | SMILES | growth inhibition
1 | Cc1cc(C)cc(C(=O)NCc2ccc[n+]([O-])c2)c1 | 0.4%
2 | CC(C)(C)OC(=O)N[C@H]1CCN(C2CCCCC2)C1=O | -6.4%
3 | Cc1ccc(S(=O)(=O)N2CCCCC2)cc1 | -6.75%
4 | Cc1cc(C)c(C(=O)OCCN(C)C)c(C)c1 | 0.5%
5 | C[N+]12C=CC=C1C(N1CCCC1)c1sc(-c3ccc(Cl)cc3)cc12 (stereo not given) | 0.55%
6 | O=C(c1cccs1)N(C(=S)N1CCN(c2ccccc2)CC1)c1ccccc1 | -30.4%
7 | CCCCCCOC(=O)c1cccc(C)c1 | 6.85%
8 | COc1ccc(C(c2cc3c(cc2O)OCO3)N2CCOCC2)c(OC)c1 (stereo not given) | -29.6%
9 | O=C1CN(c2cccc(Cl)c2)C(=O)CN1CCN1CC(=O)N(c2cccc(Cl)c2)CC1=O | -37.5%
10 | CCOC(=O)C1CC(C)c2[nH]c3ccccc3c21 (stereo not given) | -12%
11 | CC(=O)N(C)Nc1ccccc1 | 19.7%
12 | N#CCCOCC(COCCC#N)(COCCC#N)COCCC#N | -12.9%
13 | Oc1ccc(-c2ccc(Br)cc2)cc1 | -31.8%
14 | CCOC(=O)C(CCSC)(CCN(C)Cc1ccccc1)C(=O)OCC | 8.85%
15 | CCCNC(=S)NN1C2CSC1CS2 | -23.9%
16 | O=c1[nH]c(=O)n(C2CC(O)C(CO)O2)cc1Cl (stereo not given) | 1.45%
17 | O=C1C=CC(=O)C1 | 5.65%
18 | O=C(Cc1cc[n+]([O-])cc1)C(=O)Nc1cc(Cl)c(Cl)cc1Cl | -17.8%
19 | COc1cc2cnc(-c3ccncc3)c(N)c2cc1OC | 7.8%
20 | O=C1c2cc([N+](=O)[O-])ccc2-c2c(I)cccc21 | -9.25%

Row | SMILES | growth inhibition
21 | NC(=O)C(CCN1CCCCC1)c1ccccc1 (stereo not given) | 5.45%
22 | C[C@@]12CCC3C1C=C1C(=O)c4cc(O)ccc4C(=O)[C@]1(O2)[C@@]3(C)C=O | 76.3% (active)
23 | O=C(/C=C/c1ccc(F)c(F)c1)OCCc1ccccc1 | 40.9%
24 | Cc1ccc(C)c(NC(=O)C(=O)C(C2C(C)CC(=O)C2CC(=O)O)[N+](=O)[O-])c1 (stereo not given) | 6.6%
25 | CC1=NN(c2nc(N)nc(CCl)n2)CC1 | 11.5%
26 | Cc1ccc(C)c(NC(=O)Nc2cccc(Cl)c2)c1 | 9.4%
27 | O=C(c1ccc2c(c1)C(=O)OC2=O)c1ccc2c(c1)C(=O)OC2=O | -27.8%
28 | O=C(O)C(CCCN1C(=O)c2ccccc2C1=O)N1C(=O)c2ccccc2C1=O (stereo not given) | -0.35%
29 | Cc1nc(CCCCCCCC(=O)O)ccc1O | 0.85%
30 | C=CC(O)CCCCCC (stereo not given) | -10.2%
31 | O=C(O)C#Cc1cccc(Cl)c1 | -16.5%
32 | Cn1c(=O)c2c(=O)n3ccccc3nc2n(C)c1=O | 62.9%
33 | COC(=O)c1cnc2nc(N3CCOCC3)[nH]n2c1=O | -4.7%
34 | N#Cc1c(/C=C/c2ccccc2)c2c([nH]c1=S)CCCCC2 | 16.9%
35 | O=c1[nH]cnc2ncnn12 | 21%
36 | CCOC(=S)SCc1ccc([N+](=O)[O-])cc1 | 43%
37 | NC(=O)Cc1cc2c(cc1CO)OCO2 | -13.3%
38 | Nc1c(Br)c(Cl)c(Br)c2c1-c1ccc(Cl)cc1C2 | 7.15%
39 | N#CC1CC=CCN1CCc1ccccc1 (stereo not given) | 20.7%
40 | Clc1cccc2c(SCCCCCSc3c4ccccc4nc4c(Cl)cccc34)c3ccccc3nc12 | -23.9%

assay: NCI Yeast Anticancer Drug Screen. Data for the mlh1 rad18 strain (AID 175); details: S. cerevisiae mlh1 rad18 strain growth inhibition; at 50.0 µM; hits give high values
How it was run: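 Genetically defined yeast (DNA repair-deficient) exposed to compounds; growth inhibition determined relative to vehicle.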

Row | SMILES | growth inhibition
41 | Cc1cc(C)cc(C(=O)NCc2ccc[n+]([O-])c2)c1 | 17.6%
42 | CC(C)(C)OC(=O)N[C@H]1CCN(C2CCCCC2)C1=O | -62.5%
43 | Cc1ccc(S(=O)(=O)N2CCCCC2)cc1 | -20.5%
44 | Cc1cc(C)c(C(=O)OCCN(C)C)c(C)c1 | -0.6%
45 | C[N+]12C=CC=C1C(N1CCCC1)c1sc(-c3ccc(Cl)cc3)cc12 (stereo not given) | 16.4%
46 | O=C(c1cccs1)N(C(=S)N1CCN(c2ccccc2)CC1)c1ccccc1 | -4.3%
47 | CCCCCCOC(=O)c1cccc(C)c1 | 11.2%
48 | COc1ccc(C(c2cc3c(cc2O)OCO3)N2CCOCC2)c(OC)c1 (stereo not given) | -17.9%
49 | O=C1CN(c2cccc(Cl)c2)C(=O)CN1CCN1CC(=O)N(c2cccc(Cl)c2)CC1=O | -32.2%
50 | CCOC(=O)C1CC(C)c2[nH]c3ccccc3c21 (stereo not given) | -13%
51 | CC(=O)N(C)Nc1ccccc1 | -17.6%
52 | N#CCCOCC(COCCC#N)(COCCC#N)COCCC#N | -2.25%
53 | Oc1ccc(-c2ccc(Br)cc2)cc1 | -14.8%
54 | CCOC(=O)C(CCSC)(CCN(C)Cc1ccccc1)C(=O)OCC | -3.3%
55 | CCCNC(=S)NN1C2CSC1CS2 | -0.4%
56 | O=c1[nH]c(=O)n(C2CC(O)C(CO)O2)cc1Cl (stereo not given) | 2.25%
57 | O=C1C=CC(=O)C1 | -3.75%
58 | O=C(Cc1cc[n+]([O-])cc1)C(=O)Nc1cc(Cl)c(Cl)cc1Cl | -20.1%
59 | COc1cc2cnc(-c3ccncc3)c(N)c2cc1OC | 7.65%
60 | O=C1c2cc([N+](=O)[O-])ccc2-c2c(I)cccc21 | -6.45%

Row | SMILES | growth inhibition
61 | NC(=O)C(CCN1CCCCC1)c1ccccc1 (stereo not given) | 24.8%
62 | C[C@@]12CCC3C1C=C1C(=O)c4cc(O)ccc4C(=O)[C@]1(O2)[C@@]3(C)C=O | 89.7% (active)
63 | O=C(/C=C/c1ccc(F)c(F)c1)OCCc1ccccc1 | 27.2%
64 | Cc1ccc(C)c(NC(=O)C(=O)C(C2C(C)CC(=O)C2CC(=O)O)[N+](=O)[O-])c1 (stereo not given) | 1.7%
65 | CC1=NN(c2nc(N)nc(CCl)n2)CC1 | -29.2%
66 | Cc1ccc(C)c(NC(=O)Nc2cccc(Cl)c2)c1 | -7.65%
67 | O=C(c1ccc2c(c1)C(=O)OC2=O)c1ccc2c(c1)C(=O)OC2=O | -29.7%
68 | O=C(O)C(CCCN1C(=O)c2ccccc2C1=O)N1C(=O)c2ccccc2C1=O (stereo not given) | -6.95%
69 | Cc1nc(CCCCCCCC(=O)O)ccc1O | 7.3%
70 | C=CC(O)CCCCCC (stereo not given) | -20.7%
71 | O=C(O)C#Cc1cccc(Cl)c1 | -12.8%
72 | Cn1c(=O)c2c(=O)n3ccccc3nc2n(C)c1=O | 69.4%
73 | COC(=O)c1cnc2nc(N3CCOCC3)[nH]n2c1=O | -10.5%
74 | N#Cc1c(/C=C/c2ccccc2)c2c([nH]c1=S)CCCCC2 | 19.1%
75 | O=c1[nH]cnc2ncnn12 | 16.4%
76 | CCOC(=S)SCc1ccc([N+](=O)[O-])cc1 | 16.9%
77 | NC(=O)Cc1cc2c(cc1CO)OCO2 | 5.55%
78 | Nc1c(Br)c(Cl)c(Br)c2c1-c1ccc(Cl)cc1C2 | 5.05%
79 | N#CC1CC=CCN1CCc1ccccc1 (stereo not given) | 7.5%
80 | Clc1cccc2c(SCCCCCSc3c4ccccc4nc4c(Cl)cccc34)c3ccccc3nc12 | -24.6%

From PubChem BioAssay (NCI)
